High-throughput results (PubChem)
FBW7 act = human FBW7 E3 ligase activation, primary screen; 650,000 compounds, 0.13% hits; normalized activity (activation), % at 26.1 µM; AlphaScreen FBW7–phospho-cyclin E peptide binding, activator screen; Q969H0; AID 1259310; in the data active = normalized activity above about 1.9%;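 note: purified mutant Fbw7 with reduced substrate affinity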
TEAD-YAP inh = TEAD-YAP interaction inhibition. HEK-TIYL cells, TEAD-Gal4/YAP UAS-luciferase luminescence. inhibition, % at 9.12 µM. 640,000 compounds, 1.4% hits; in the data active = inhibition above about 32%
GPR151 activ = human GPR151 activation. Q8TDV0. PathHunter beta-arrestin GPR151 cells, luminescence. activation, % at 11.2 µM. 650,000 compounds, 1% hits; in the data active = activation above about 4.9%
MITF primary = blocks human microphthalmia-associated transcription factor. O75030. AlphaScreen MITF homodimerization, bead proximity signal. inhibition, % at 2.6 µM. 650,000 compounds, 0.91% hits; in the data active = inhibition above about 50%
GPR151 confirm = confirmation of human GPR151 activators. shares compounds with GPR151 activ. GPR151 PathHunter beta-arrestin cells, luminescence, 90 min; % of EA-reagent control over plate median. activation, % at 11.2 µM. 6,700 tested, under 10 active. AID 1508609;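 active = mean percent activation across replicates above the confirmation screen cutoff of 4.91%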
GPR119 ag = activates human GPR119 in a GPR151 counter-screen; shares compounds with GPR151 activ; GPR119 PathHunter beta-arrestin cells, luminescence, 90 min; 0 = compound-well median, 100 = enzyme-acceptor control; activation, % at 11.2 µM; 6,700 compounds, 0.3% hits;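 active = mean percent activation in the counterscreen above 29.09%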;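 note: counterscreen on off-target GPR119 to flag nonselective hits from the GPR151 activator screen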
Target sequence (Q8TDV5 whole entry, looked up): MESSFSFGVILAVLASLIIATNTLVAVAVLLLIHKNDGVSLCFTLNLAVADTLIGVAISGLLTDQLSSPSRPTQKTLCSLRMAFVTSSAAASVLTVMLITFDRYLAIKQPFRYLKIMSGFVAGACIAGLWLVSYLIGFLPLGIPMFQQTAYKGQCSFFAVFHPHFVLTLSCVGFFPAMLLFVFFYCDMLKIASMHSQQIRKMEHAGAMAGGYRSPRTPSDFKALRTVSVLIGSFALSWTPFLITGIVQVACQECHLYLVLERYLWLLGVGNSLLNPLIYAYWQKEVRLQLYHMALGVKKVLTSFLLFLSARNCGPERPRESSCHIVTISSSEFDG
Each line names hits and unclear results; the compound was inactive in the other large screens (follow-up assays come after a bar, where shown); ! = not active in a repeat. Only some compounds are listed: those with a hit (about 3.5% of all), similar ones and a draw of the others.

COc1cccc(C(=O)N2CCN(Cc3ccccc3Cl)CC2)c1	none
COc1cc(CN2CCN(c3ccc(F)cc3)CC2)cc(OC)c1OC	none
COc1cc(=O)n2c(c1C(=O)N1CCCC1)CCN(Cc1cc(C)c(C)cc1C)CC2	GPR151 activ 5.2 | GPR151 confirm inactive | GPR119 ag inactive
C/C(=N\Nc1ccc(C(F)(F)F)cn1)c1ccncc1	GPR151 activ 6.4 | GPR151 confirm inactive | GPR119 ag inactive
COC(=O)c1cccc(-n2nnnc2SCC(=O)Nc2ccc(NC(C)=O)cc2)c1	none
O=C(O)CCCC(=O)N1CCC(N2C(=O)Cc3ccccc32)CC1	GPR151 activ 9.2 | GPR151 confirm inactive | GPR119 ag inactive
O=C(N[C@H]1CCCCNC1=O)c1ccc(OC2CCN(Cc3ccccn3)CC2)cc1	none
CC(=O)c1cccc(N(CC(=O)NCCSc2ccc(Cl)cc2)S(C)(=O)=O)c1	none
CC(=O)Nc1ccc(Sc2nc3ccccc3s2)c(Cl)c1	none
O=C(O)CN(CCN(CC(=O)O)CC(=O)O)CCN(CC(=O)O)CC(=O)O	GPR151 activ 8.1! | GPR151 confirm inactive | GPR119 ag inactive
CCOC(=O)N1CCC(Nc2c(NC(C)CC)c(=O)c2=O)CC1 (stereo not given)	GPR151 activ 8.8 | GPR151 confirm inactive | GPR119 ag inactive
CCNc1nc(Nc2ccc3c(c2)OCO3)c2[nH]cnc2n1	none
CC(=O)NC(NC(=O)c1ccc(Cl)cc1)C(Cl)Cl (stereo not given)	GPR151 activ 6.9 | GPR151 confirm inactive | GPR119 ag inactive
O=C(OCc1ccc(Br)cc1)c1ccc(N2CCCC2=O)cc1	GPR151 activ 7.3 | GPR151 confirm inactive | GPR119 ag inactive
O=C(COC(=O)c1cc([N+](=O)[O-])ccc1NCCO)Nc1ccc(F)cc1F	GPR151 activ 5.6 | GPR151 confirm inactive | GPR119 ag inactive
C=CCNC(=O)c1noc2c1CC(C(C)(C)C)CC2 (stereo not given)	none
COC(=O)c1cc(S(=O)(=O)Nc2ccc(Cl)cc2C)cn1C	none
COc1cccc(/C=N\NC(=O)c2cnccn2)c1O	GPR151 activ 5.3 | GPR151 confirm inactive | GPR119 ag inactive
COc1ccccc1CC(=O)NCC1COc2ccccc2O1 (stereo not given)	GPR151 activ 5.7 | GPR151 confirm inactive | GPR119 ag inactive
CC(C)OC(=O)C1C2C=CC3(CN(Cc4ccccc4)C(=O)C13)O2 (stereo not given)	GPR151 activ 5.5 | GPR151 confirm inactive | GPR119 ag inactive
CN1C(=O)/C(=c2\sc3nc(=O)c(Cc4ccccc4)nn3c2=O)c2ccccc21	GPR151 activ 5.5 | GPR151 confirm inactive | GPR119 ag inactive
Cc1cccc(-c2n[nH]c(=S)n2CC(=O)O)c1	GPR151 activ 7.2 | GPR151 confirm inactive | GPR119 ag inactive
CC1CCCN(C2=NC(=O)/C(=C/c3ccc(F)cc3)S2)C1 (stereo not given)	none
Cn1c(=O)c2c(nc(Cl)n2Cc2ccc([N+](=O)[O-])cc2)n(C)c1=O	none
O=C(Cn1cccc1)NCc1ccc(F)cc1	none
CCCOc1ccc(-c2csc(NC(=O)c3ccc(S(=O)(=O)N4CCc5ccccc5C4)cc3)n2)cc1	none
O=C1NCC2=C1C(c1ccccc1O)Nc1ccccc1N2 (stereo not given)	GPR151 activ 9.2 | GPR151 confirm inactive | GPR119 ag inactive
CC(C)n1cnc2c(NCc3cccc(C(F)(F)F)c3)nc(Nc3ccncc3)nc21	GPR151 activ 5.9 | GPR151 confirm inactive | GPR119 ag inactive
COc1ccc(-c2cc(C(=O)N3CCCCC3C)[nH]n2)cc1 (stereo not given)	GPR151 activ 5.3 | GPR151 confirm inactive | GPR119 ag inactive
CCCCCn1c(SCC(=O)OCC)nc2cc(C(=O)NC3CCCCC3)ccc2c1=O	GPR151 activ 5.4 | GPR151 confirm inactive | GPR119 ag inactive
c1ccc(-c2nc(-c3cn[nH]c3-c3ccccc3)[nH]c2-c2ccccc2)cc1	none
CN1C(=O)C(C)(C)c2cc(S(=O)(=O)N3CCN(c4ccccc4F)CC3)ccc21	GPR151 activ 5.1 | GPR151 confirm inactive | GPR119 ag inactive
